Reference: PubChem BioAssay (Tox21)
Results filed as inconclusive are left out. Active and inactive are the calls of the source. Calls follow the shape of the dose curve; as a rule, active = well fitted curve in the direction sought with a large enough effect in the repeat runs; inconclusive = weak or mixed curves; inactive = no such curve, though single readings can be large; an effect the other way counts as inactive or inconclusive.

Columns and labels:
[1] = qHTS RealTime-Glo MT Cell Viability Assay in HepG2 cells - 40 hour (AID 1224870); also: nearly all actives have a fitted effect of over 50% in size
Procedure, shortened: (§1)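 Real-time viability: cells seeded at 600 per well together with NanoLuc and cell-permeant prosubstrate, compounds added after 5 h incubation. Luminescence tracked at 0, 8, 16, 24, 32 and 40 h of exposure.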

[2] = A CellTox Green Cytotoxicity Assay to monitor cytotoxicity in HEK293 cells - 40 hour (AID 1224871); also: nearly all actives have a fitted effect of over 45% in size
Procedure, shortened: (§2)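 Cells (HEK293, 600/well) and dye reagent are dispensed together. After 5 h at 37 C, 23 nL compound is pinned in. Plates stay at 37 C for 40 h with fluorescence read at 0h, 8h, 16h, 24h, 32h and 40h.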

[3] = qHTS RealTime-Glo MT Cell Viability Assay in HEK293 cells - 16 hour (AID 1224872); also: top concentration of the series differs between compounds; nearly all actives have a fitted effect of over 50% in size
Procedure, shortened: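 Viability tracked continuously by luminescence as live cells reduce a prosubstrate for NanoLuc; HEK293 cells preincubated 5 h, compound-treated at 37 C, and read at 0, 8, 16, 24, 32 and 40 h.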

[4] = qHTS RealTime-Glo MT Cell Viability Assay in HepG2 cells - 8 hour (AID 1224873); also: nearly all actives have a fitted effect of over 55% in size
Procedure, shortened: as §1

[5] = qHTS RealTime-Glo MT Cell Viability Assay in HEK293 cells - 40 hour (AID 1224874); conditions: RealTime-Glo luminescence; max response: active compounds read low; also: nearly all actives have a fitted effect of over 50% in size
Procedure, shortened: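 Real-time viability in HEK293: signal arises when living cells convert a prosubstrate for NanoLuc in the medium, so luminescence tracks viable cell number. Compound (23 nL, DMSO) added 5 h post-seeding; kinetic reads at 0–40 h, 37 C.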

[6] = A CellTox Green Cytotoxicity Assay to monitor cytotoxicity in HEK293 cells - 24 hour (AID 1224875); also: series mostly up to about 77 µM; nearly all actives have a fitted effect of over 45% in size
Procedure, shortened: as §2

[7] = A CellTox Green Cytotoxicity Assay to monitor cytotoxicity in HepG2 cells - 16 hour (AID 1224876); also: nearly all actives have a fitted effect of over 45% in size
Procedure, shortened: (§3)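 Cells and non-lytic dye reagent are dispensed together (600 HepG2 cells/well) and incubated 5 h before DMSO compound transfer. Kinetic fluorescence is then recorded in the same wells during 40 h at 37 C.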

[8] = qHTS RealTime-Glo MT Cell Viability Assay in HepG2 cells - 32 hour (AID 1224877); also: nearly all actives have a fitted effect of over 55% in size
Procedure, shortened: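 Viability was tracked continuously by NanoLuc luminescence from prosubstrate reduced by living HepG2 cells, at successive time points over 40 h of compound exposure. Cells with reagent were preincubated 5 h at 37 °C before compound addition.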

[9] = A CellTox Green Cytotoxicity Assay to monitor cytotoxicity in HepG2 cells - 24 hour (AID 1224878); also: nearly all actives have a fitted effect of over 45% in size
Procedure, shortened: as §3

[10] = A CellTox Green Cytotoxicity Assay to monitor cytotoxicity in HepG2 cells - 40 hour (AID 1224879); also: nearly all actives have a fitted effect of over 40% in size
Procedure, shortened: as §3
% is scaled to controls: 0 for no effect and ±100 for the full control effect.

OCCCCCCO
inactive: Potency [1] | Potency [2] | Potency [3] | outcome [4] | max response [5] -17.6% | Potency [6] | Potency [7] | Potency [8] | Potency [9]

C[C@H](O)C(=O)Nc1c(I)c(C(=O)NC(CO)CO)c(I)c(C(=O)NC(CO)CO)c1I
inactive: Potency [1] | Potency [2] | Potency [3] | outcome [4] | max response [5] 4.24% | Potency [6] | Potency [7] | Potency [8] | Potency [9] | Potency [10]

O=c1[nH]c2ccccc2c(=O)n1CCCl
inactive: Potency [1] | Potency [2] | Potency [3] | outcome [4] | max response [5] 3.48% | Potency [6] | Potency [7] | Potency [8] | Potency [9]

OC/C=C/c1ccccc1
inactive: Potency [1] | Potency [2] | Potency [3] | outcome [4] | max response [5] 21.7% | Potency [6] | Potency [7] | Potency [8] | Potency [9]

C=C(C)C(=O)OCCCCCCCCCCCCCCCCCC
inactive: activity change, negative = cytotoxic [1] 13.1% [at 15.8 µM] | cytotoxicity increase [2] 0.266% [at 15.8 µM] | activity change, negative = cytotoxicity [3] 9.27% [at 15.8 µM] | viability change, negative = cytotoxic [4] -0.392% [at 15.8 µM] | max response [5] 3.5% | activity change [6] 0.0651% [at 15.8 µM, active compounds read high] | cytotoxicity increase [7] 3.12% [at 15.8 µM] | activity change, negative = cytotoxic [8] 6.06% [at 15.8 µM] | cytotoxicity [9] -0.0576% [at 15.8 µM] | cytotoxicity increase [10] 2.24% [at 15.8 µM]

O=C1OC(=O)c2cc([N+](=O)[O-])ccc21
inactive: Potency [1] | Potency [2] | Potency [3] | outcome [4] | max response [5] 13% | Potency [6] | Potency [7] | Potency [8] | Potency [9]

CC1(C)SC(C)(C)SC(C)(C)S1
inactive: Potency [1] | Potency [2]

O=Cc1ccccc1[N+](=O)[O-]
inactive: Potency [1] | Potency [2] | Potency [3] | outcome [4] | max response [5] -5.52% | Potency [6] | Potency [7] | Potency [8] | Potency [9] | Potency [10]

Cc1nc(-c2ccc(OCC(C)C)c(C#N)c2)sc1C(=O)O
inactive: Potency [1] | Potency [2] | Potency [3] | outcome [4] | max response [5] -0.381% | Potency [6] | Potency [7] | Potency [8] | Potency [9] | Potency [10]

C#CC(O)C(CC)CCCC (stereo unspecified)
inactive: Potency [1] | Potency [2] | Potency [3] | outcome [4] | max response [5] 11.7% | Potency [6] | Potency [7] | Potency [8] | Potency [9]

CN(C)N=Nc1ccccc1
inactive: Potency [1] | Potency [2] | Potency [3] | outcome [4] | max response [5] 15% | Potency [6] | Potency [7] | Potency [8] | Potency [9] | Potency [10]

CC(C)=CC(=O)O
inactive: Potency [1] | Potency [2] | Potency [3] | outcome [4] | max response [5] 10.8% | Potency [6] | Potency [7] | Potency [8] | Potency [9]

CC(C)(C)N(CCO)CCO
inactive: Potency [1] | Potency [2] | Potency [3] | outcome [4] | max response [5] 0.933% | Potency [6] | Potency [7] | Potency [8] | Potency [9] | Potency [10]

CCCOCC(C)OCC(C)O (stereo unspecified)
inactive: Potency [1] | Potency [2] | Potency [3] | outcome [4] | max response [5] 5.98% | Potency [6] | Potency [7] | Potency [8] | Potency [9] | Potency [10]

Cc1ccc(Nc2ccc(O)c3c2C(=O)c2ccccc2C3=O)cc1
inactive: Potency [1] | Potency [2] | Potency [3] | outcome [4] | max response [5] 7.86% | Potency [6] | Potency [7] | Potency [8] | Potency [9] | Potency [10]

C=C(C)C(=O)NCCC[N+](C)(C)C
inactive: Potency [1] | Potency [2] | Potency [3] | outcome [4] | max response [5] 0.623% | Potency [6] | Potency [7] | Potency [8] | Potency [9] | Potency [10]

CN(C)C(=O)Nc1ccccc1
inactive: Potency [1] | Potency [2] | Potency [3] | outcome [4] | max response [5] 1.06% | Potency [6] | Potency [7] | Potency [8] | Potency [9] | Potency [10]

COC(C(=O)O)c1ccccc1 (stereo unspecified)
inactive: Potency [1] | Potency [2] | Potency [3] | outcome [4] | max response [5] 2.29% | Potency [6] | Potency [7] | Potency [8] | Potency [9] | Potency [10]

Nc1cc(N)cc(C(=O)O)c1
inactive: Potency [1] | Potency [2] | Potency [3] | outcome [4] | max response [5] 8.18% | Potency [6] | Potency [7] | Potency [8] | Potency [9] | Potency [10]

CCN1CCCC(OC(=O)C(c2ccccc2)c2ccccc2)C1 (stereo unspecified)
inactive: Potency [1] | Potency [2] | Potency [3] | outcome [4] | max response [5] 14.8% | Potency [6] | Potency [7] | Potency [8] | Potency [9] | Potency [10]

OCC(O)[C@@H](O)[C@H](O)[C@H](O)CO[C@H]1O[C@H](CO)[C@@H](O)[C@H](O)[C@H]1O (stereo partly specified)
inactive: Potency [1] | Potency [2] | Potency [3] | outcome [4] | max response [5] -0.563% | Potency [6] | Potency [7] | Potency [8] | Potency [9] | Potency [10]

CN(C)CCOC(c1ccc(Cl)cc1)c1ccccn1 (stereo unspecified)
inactive: Potency [1] | Potency [2] | Potency [3] | outcome [4] | max response [5] 6.99% | Potency [6] | Potency [7] | Potency [8] | Potency [9] | Potency [10]

CC(C)N1C(=O)c2ccccc2C1=O
inactive: Potency [1] | Potency [2] | Potency [3] | outcome [4] | max response [5] 4.79% | Potency [6] | Potency [7] | Potency [8] | Potency [9] | Potency [10]

CCCCCCCCCCCCCCC
inactive: Potency [1] | Potency [2] | Potency [3] | outcome [4] | max response [5] 10.7% | Potency [6] | Potency [7] | Potency [8] | Potency [9] | Potency [10]
